Data on 30 compounds can be found in PubChem BioAssay (NCATS).

Inconclusive results are not listed. The source made the active and inactive calls. Unless noted, calls come from the whole dose curve; as a rule, active = well fitted curve in the direction sought with a large enough effect; inconclusive = small, poorly fitted or top-dose-only effect, or another doubt; inactive = no such curve, though single readings can be large; an effect the other way counts as inactive or inconclusive.

Assay [1] addresses Thioredoxin reductase 1, cytoplasmic (Rattus norvegicus) (UniProt O89049). Put plainly: qHTS Assay for Inhibitors of Mammalian Selenoprotein Thioredoxin Reductase 1 (TrxR1) (AID 488773). Note: nearly all actives have a fitted effect of over 40% in size. Note: potency is the fitted concentration of half-maximal effect. The settings on record: Potency: inhibition. In a few lines: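 Steps: enzyme (90 nM) plus NADPH (400 uM final), 5 min at ~22 deg C; compound added, 15 min; selenite (400 uM final) added; fluorescence followed for 8 min. Concentration-response curves derived from the normalized delta values.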
(In qHTS, concentration-response curves come from the screen itself.)

Assay [2] deals with Flap endonuclease 1 (Homo sapiens) (UniProt P39748). Put plainly: qHTS Validation Assay for the Inhibitors of Human Flap endonuclease 1 (FEN1) (AID 488816). Note: % is set by controls: 0 for no effect and ±100 for the full control effect. A digest of the protocol:
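Human FEN1 (10 nM) preincubated 15 min at room temperature with compounds, then flap DNA substrate added at 50 nM final. Fluorescence read at 0 and 15 min; concentration-response fitted with four-parameter Hill equation.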

Assay [3] has as its target M-phase phosphoprotein 8 (Homo sapiens) (UniProt Q99549). Put plainly: qHTS Validation Assay for Inhibitors for MPP8 Chromodomain Interactions with Methylated Histone Tails (AID 488949).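 Note: AlphaScreen signal from MPP8 chromodomain bound to biotinylated H3K9me3 peptide; top concentration of the series differs between compounds; % is set by controls: 0 for no effect and ±100 for the full control effect; nearly all actives have a fitted effect of over 55% in size.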 A digest of the protocol: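 Disruption of the preformed MPP8–trimethyl-H3K9 peptide complex (both 50 nM, 30 min, RT) is measured after 30 min compound exposure, using AlphaScreen proximity beads; aurintricarboxylic acid titration serves as plate control.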

Assay [4] concerns the target Chromobox protein homolog 1 (Homo sapiens) (UniProt P83916). Put plainly: qHTS Validation Assay for Inhibitors of HP1-beta Chromodomain Interactions with Methylated Histone Tails (AID 488953).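 Note: loss of AlphaScreen luminescence from HP1-beta binding biotinylated H3K9me3 peptide; series mostly up to about 110 µM; % is set by controls: 0 for no effect and ±100 for the full control effect; nearly all actives have a fitted effect of over 50% in size.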 A digest of the protocol:
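HP1-beta (50 nM) preformed 30 min with biotinylated H3(1-18)K9me3 peptide (50 nM) in PBS pH 7.4, 0.01% Tween-20. Compounds added for 30 min at room temperature. Complex disruption read by AlphaScreen with streptavidin donor/nickel chelate acceptor beads (10 ug/mL each).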

The target in assay [5] is Transient receptor potential cation channel subfamily V member 1 (Homo sapiens) (UniProt Q8NER1). Put plainly: HTS Assay for Compounds that Act as Enhancers of the Vanilloid Receptor 1 (AID 488979). Note: 0% is about no effect. In a few lines: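 TRPV1 cells loaded with Fluo-8 calcium dye; compound added and Ca2+ signal (ex 480/em 520 nm) followed 3 min, then capsaicin at EC20 added and read 2 more min to detect enhancement.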

Assay [6] concerns the target Thyrotropin receptor (Homo sapiens) (UniProt P16473). Put plainly: qHTS Assay for Antagonists of the Thyroid Stimulating Hormone Receptor (AID 488980). Note: series mostly up to about 58 µM; 0% is about no effect. A digest of the protocol:
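Cells expressing human TSHR (HEK293) are dispensed in HBSS/HEPES containing 70 uM RO 20-1724, compound is added, then TSH at EC80 (4 nM final). Antibody in lysis buffer follows, 30 minutes at room temperature before HTRF detection.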

Assay [7] deals with D(1A) dopamine receptor (Homo sapiens) (UniProt P21728). Put plainly: HTS Assay for Allosteric Agonists of the Human D1 Dopamine Receptor: Primary Screen for Agonists (AID 488981). Note: 0% is about no effect. A digest of the protocol:
(§1)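 Tetracycline-induced HEK293 Trex D1 cells with forced coupling to calcium, loaded with no-wash calcium dye; kinetic fluorescence read 180 s after compound addition for agonism, then a further 180 s after an EC20 dopamine challenge for potentiation.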

The target is the same in assay [8]. Nature of the assay: HTS Assay for Allosteric Agonists of the Human D1 Dopamine Receptor: Primary Screen for Potentiators (AID 488982). Note: 0% is about no effect. A digest of the protocol:
as §1

Assay [9] addresses ATPase family AAA domain-containing protein 5 (Homo sapiens) (UniProt Q96QE3). Put plainly: Validation screen for small molecules that inhibit ELG1-dependent DNA repair in human embryonic kidney (HEK293T) cells expressing luciferase-tagged ELG1 (AID 493107). Note: nearly all actives have a fitted effect of over 70% in size. Note: potency is the fitted concentration of half-maximal effect. In a few lines:
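HEK293T cells expressing luciferase-tagged ELG1, 2,000 per well, treated with 5-fluorouridine plus compound for 16 h at 37 C. ONE-Glo luminescence after 30 min at room temperature reports ELG1 reporter level.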

Assay [10] has as its target Thyrotropin-releasing hormone receptor (Homo sapiens) (UniProt P34981). Nature of the assay: qHTS for Small Molecule Agonists and Allosteric Enhancers of Human TRH Receptor: Validation Screen for Agonists (AID 493127;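 active = calcium activation more than 3 SD above the typical response in the agonist read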; note: 0% is about no effect). The settings on record: TRH receptor agonist cell assay; at 2 µM; stronger effect = higher value. A digest of the protocol:
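TRHR cells loaded with fluo-8 calcium dye; FDSS kinetic fluorescence (Ex 480/Em 530) read at 1 s/cycle after 23 nL compound addition. Agonist-mode calcium response recorded before the 10 nM TRH (EC20) addition.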

A short description of assay [11]: qHTS for Inhibitors of Cell Surface uPA Generation: Validation Assay (AID 493164). Note: 0% is about no effect. A digest of the protocol: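 RAW 264.7 cells (4000/well) were plated overnight, then exposed for 18 h at 37 C, 5% CO2 to compounds in a 7-point 1:5 titration (2.45 nM–38.3 uM final). Intracellular ATP was read by ATP-Lite luminescence.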
Assay [12] has as its target Galactokinase (Homo sapiens) (UniProt P51570). Nature of the assay: qHTS Validation Assay for Inhibitors of Human Galactokinase (GALK) (AID 493189). Note: 0% is about no effect. In a few lines:
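Compounds were pin-transferred into ATP buffer, then GALK-galactose mix was added (final 5 nM enzyme, 100 uM galactose, 35 uM ATP). After 1 h at room temperature, remaining ATP was measured luminescently.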

Assay [13] can be described thus: Validation screen for small molecules that induce DNA re-replication in SW480 colon adenocarcinoma cells (AID 504364). Note: 0% is about no effect. In a few lines:
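SW480 cells (250/well) exposed 48 h at 37 C, 5% CO2, then Hoechst-stained 40 min. Nuclear DNA content imaged by fluorescence scanning (405 nm excitation, 500-530 nm emission); re-replication scored as increased nuclei with elevated intensity.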

Assay [14] deals with Peptidyl-prolyl cis-trans isomerase NIMA-interacting 1 (Homo sapiens) (UniProt Q13526). Put plainly: qHTS Validation Assay to Find Inhibitors of Pin1 (AID 504536; active = well fitted inhibition curve with a large enough effect in the polarisation, with a control signal flat, not every such curve was filed as active; the % refers to the polarisation;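 note: 0% = full Pin1 enzyme wells and -100% = no-enzyme wells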). In a few lines:
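Fluorescence polarization competition: compounds (titration) displace HiFluor-488-labeled Pin1-1b peptide from Pin1 (0.3 uM final) in pH 7.5 HEPES buffer with DTT, 10 min at room temperature; %Activity normalized to no-enzyme wells, curves fitted.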

In assay [15] the target is Phosphoglycerate kinase, glycosomal (Trypanosoma brucei brucei) (UniProt P07378). Nature of the assay: qHTS Validation Assay to Find Inhibitors of Phosphoglycerate Kinase (AID 504547).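 Note: control wells lack PGK and mark full inhibition.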 In a few lines:
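PGK activity was coupled to GAPDH (100nM final), which generates the unstable substrate 1,3-bisphosphoglycerate in-well. Reactions ran 60 minutes at room temperature in 100mM TEA pH 7.6, 5mM MgCl2, 0.01% Tween-20, then Kinase-Glo Plus luminescence was read.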

The target of assay [16] is Methanococcus maripaludis chaperonin (MmCpn) (UniProt Q6LX38). Put plainly: High-Throughput Screening for Modulators of Cytosolic Chaperonin Activity: MmCpn Primary Screen (AID 488978).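 Note: 50 nM MmCpn enzyme hydrolysing 30 µM ATP at 37 °C; 0% is about no effect.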 In a few lines:
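Measures ATPase turnover of the M. maripaludis chaperonin (50 nM final) against 30 uM ATP over 10 min at 37C, with compound added 5 min beforehand at room temperature. ADP is quantified by HTRF immunodetection.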

Assay [17] concerns the target D(1A) dopamine receptor (Homo sapiens) (UniProt P21728). Nature of the assay: HTS Assay for Allosteric Agonists of the Human D1 Dopamine Receptor: Primary Screen for Antagonists (AID 488983).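 Note: calcium flux response to an EC80 dopamine challenge measured with no-wash dye; % is set by controls: 0 for no effect and ±100 for the full control effect; nearly all actives have a fitted effect of over 65% in size.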 A digest of the protocol: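 Tetracycline-induced HEK293 T-REx D1 line, force-coupled to calcium flux, read with no-wash calcium dye. Compound added after 10 s baseline, read 180 s for agonism, then EC80 dopamine added and read a further 180 s.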

Assay [18] in a line: Nrf2 qHTS screen for inhibitors: Validation (AID 493153; active = well fitted inhibition curve with a large enough effect in the main read-out, with a control signal flat, not every such curve was filed as active; note: potency is the fitted concentration of half-maximal effect). Conditions: Potency: luciferase luminescence; viability change: measured here: cytotoxicity max response. A digest of the protocol: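 A549 cells carrying ARE-firefly luciferase reporter, 5000 cells/well in 5% FBS OPTI-MEM, treated with compound over a concentration series for 18-24 h at 37 C. Luciferase luminescence gave Nrf2 activity; CellTiter-Fluor fluorescence gave viability.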

Assay [19] has as its target Tyrosyl-DNA phosphodiesterase 1 (Homo sapiens) (UniProt Q9NUW8). Put plainly: Confirmation Assay for Inhibitors of Tyrosyl-DNA Phosphodiesterase (TDP1) (AID 489007). Note: potency is the fitted concentration of half-maximal effect; nearly all actives have a fitted effect of over 40% in size. The settings on record: recombinant human TDP1 enzymatic activity, dose-response. In a few lines:
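Recombinant human Tdp1 (1 nM final), expressed in E. coli, preincubated 15 min with compound. Then 15 nM 5'-biotin/3'-phosphotyrosine-FITC DNA substrate added for 5 min at room temperature. AlphaScreen beads (10 ug/ml) added for 10 min; cleavage gives signal loss.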

Assay [20] concerns the target ATP-dependent 6-phosphofructokinase (Trypanosoma brucei brucei) (UniProt O15648). Nature of the assay: qHTS Assay to Find Inhibitors of T. brucei phosphofructokinase: hit validation (AID 492961). Note: series mostly up to about 51 µM; % is set by controls: 0 for no effect and ±100 for the full control effect. In a few lines:
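Luminescence from ADP-Glo reports ADP generated as T. brucei PFK (1.25 nM) phosphorylates 0.5 mM fructose-6-phosphate using 0.1 mM ATP. Reactions ran 45 min at room temperature, pH 8.0.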

Sequence of Chromobox protein homolog 1 (Homo sapiens) (P83916 whole entry, looked up): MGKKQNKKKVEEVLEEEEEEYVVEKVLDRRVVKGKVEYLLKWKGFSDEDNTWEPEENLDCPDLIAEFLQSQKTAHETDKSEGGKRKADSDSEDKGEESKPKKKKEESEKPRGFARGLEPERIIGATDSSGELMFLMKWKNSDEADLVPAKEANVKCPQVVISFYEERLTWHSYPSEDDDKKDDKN
Sequence of Flap endonuclease 1 (Homo sapiens) (P39748 whole entry, looked up): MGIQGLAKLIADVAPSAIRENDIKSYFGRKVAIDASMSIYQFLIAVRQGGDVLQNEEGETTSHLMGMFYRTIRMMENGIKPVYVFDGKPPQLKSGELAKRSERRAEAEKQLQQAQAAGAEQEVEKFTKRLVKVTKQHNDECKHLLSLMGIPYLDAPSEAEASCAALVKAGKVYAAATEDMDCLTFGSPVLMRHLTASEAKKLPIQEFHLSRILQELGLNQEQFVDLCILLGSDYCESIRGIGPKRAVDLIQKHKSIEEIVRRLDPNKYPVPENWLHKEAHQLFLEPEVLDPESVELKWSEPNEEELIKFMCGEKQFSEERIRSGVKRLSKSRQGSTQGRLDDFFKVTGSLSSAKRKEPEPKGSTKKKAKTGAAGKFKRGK
Sequence of M-phase phosphoprotein 8 (Homo sapiens) (Q99549 whole entry, looked up): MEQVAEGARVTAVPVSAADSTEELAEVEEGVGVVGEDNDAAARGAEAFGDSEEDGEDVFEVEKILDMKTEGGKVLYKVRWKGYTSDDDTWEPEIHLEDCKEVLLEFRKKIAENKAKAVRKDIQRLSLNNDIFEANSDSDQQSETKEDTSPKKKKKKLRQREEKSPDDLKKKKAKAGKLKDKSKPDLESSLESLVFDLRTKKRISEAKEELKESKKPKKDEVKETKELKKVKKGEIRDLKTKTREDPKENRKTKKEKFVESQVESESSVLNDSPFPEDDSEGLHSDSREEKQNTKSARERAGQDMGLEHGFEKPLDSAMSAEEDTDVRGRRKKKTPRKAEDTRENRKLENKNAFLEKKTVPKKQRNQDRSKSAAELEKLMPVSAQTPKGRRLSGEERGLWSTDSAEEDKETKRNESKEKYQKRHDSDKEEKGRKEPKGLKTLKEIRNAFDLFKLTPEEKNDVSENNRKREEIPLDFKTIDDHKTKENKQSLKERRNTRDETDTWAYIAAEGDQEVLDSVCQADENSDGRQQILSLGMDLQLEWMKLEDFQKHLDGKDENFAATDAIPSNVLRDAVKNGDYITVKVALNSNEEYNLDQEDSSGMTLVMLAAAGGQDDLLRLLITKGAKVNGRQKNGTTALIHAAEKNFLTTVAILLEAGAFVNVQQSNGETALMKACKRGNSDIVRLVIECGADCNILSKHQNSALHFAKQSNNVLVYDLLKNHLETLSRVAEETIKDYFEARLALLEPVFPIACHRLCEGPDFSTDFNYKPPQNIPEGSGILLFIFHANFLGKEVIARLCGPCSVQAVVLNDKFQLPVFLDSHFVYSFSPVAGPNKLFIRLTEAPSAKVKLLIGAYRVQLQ
Sequence of D(1A) dopamine receptor (Homo sapiens) (P21728 whole entry, looked up): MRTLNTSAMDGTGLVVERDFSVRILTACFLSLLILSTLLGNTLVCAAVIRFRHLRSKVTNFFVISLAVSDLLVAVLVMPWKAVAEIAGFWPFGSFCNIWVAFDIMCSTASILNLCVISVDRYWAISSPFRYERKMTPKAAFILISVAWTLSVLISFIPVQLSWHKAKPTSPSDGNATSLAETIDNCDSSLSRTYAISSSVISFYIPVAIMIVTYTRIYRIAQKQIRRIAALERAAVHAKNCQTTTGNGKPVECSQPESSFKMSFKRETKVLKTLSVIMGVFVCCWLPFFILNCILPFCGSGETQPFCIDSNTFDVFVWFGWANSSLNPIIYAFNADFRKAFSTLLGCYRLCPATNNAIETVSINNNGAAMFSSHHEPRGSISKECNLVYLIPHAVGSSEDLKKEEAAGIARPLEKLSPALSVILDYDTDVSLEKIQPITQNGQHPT
Sequence of Phosphoglycerate kinase, glycosomal (Trypanosoma brucei brucei) (P07378 whole entry, looked up): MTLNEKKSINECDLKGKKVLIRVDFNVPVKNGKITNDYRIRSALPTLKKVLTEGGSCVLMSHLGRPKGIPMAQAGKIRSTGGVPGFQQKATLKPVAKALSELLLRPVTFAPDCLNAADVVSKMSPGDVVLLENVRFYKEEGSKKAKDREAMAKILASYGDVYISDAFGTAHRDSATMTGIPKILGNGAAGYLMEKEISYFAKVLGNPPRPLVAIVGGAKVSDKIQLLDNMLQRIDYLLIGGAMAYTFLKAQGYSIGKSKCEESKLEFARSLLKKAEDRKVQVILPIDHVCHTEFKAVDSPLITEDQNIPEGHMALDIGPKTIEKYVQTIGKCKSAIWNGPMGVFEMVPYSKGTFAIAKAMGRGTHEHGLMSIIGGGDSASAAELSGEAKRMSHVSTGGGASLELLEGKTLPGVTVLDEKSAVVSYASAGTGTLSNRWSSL
Sequence of ATP-dependent 6-phosphofructokinase (Trypanosoma brucei brucei) (O15648 whole entry, looked up): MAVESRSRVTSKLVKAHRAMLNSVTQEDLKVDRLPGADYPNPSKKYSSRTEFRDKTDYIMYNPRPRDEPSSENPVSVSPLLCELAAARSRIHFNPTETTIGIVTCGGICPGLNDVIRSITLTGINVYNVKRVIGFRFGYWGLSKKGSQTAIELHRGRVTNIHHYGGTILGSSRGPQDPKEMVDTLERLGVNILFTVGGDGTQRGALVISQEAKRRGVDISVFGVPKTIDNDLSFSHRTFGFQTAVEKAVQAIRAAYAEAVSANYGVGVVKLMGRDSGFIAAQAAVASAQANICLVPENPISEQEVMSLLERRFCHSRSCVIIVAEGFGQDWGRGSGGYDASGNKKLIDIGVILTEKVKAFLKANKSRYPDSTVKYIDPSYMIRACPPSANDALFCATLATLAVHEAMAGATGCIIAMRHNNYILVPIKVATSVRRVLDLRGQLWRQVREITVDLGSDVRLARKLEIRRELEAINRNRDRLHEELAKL
Sequence of Thioredoxin reductase 1, cytoplasmic (Rattus norvegicus) (O89049 whole entry, looked up): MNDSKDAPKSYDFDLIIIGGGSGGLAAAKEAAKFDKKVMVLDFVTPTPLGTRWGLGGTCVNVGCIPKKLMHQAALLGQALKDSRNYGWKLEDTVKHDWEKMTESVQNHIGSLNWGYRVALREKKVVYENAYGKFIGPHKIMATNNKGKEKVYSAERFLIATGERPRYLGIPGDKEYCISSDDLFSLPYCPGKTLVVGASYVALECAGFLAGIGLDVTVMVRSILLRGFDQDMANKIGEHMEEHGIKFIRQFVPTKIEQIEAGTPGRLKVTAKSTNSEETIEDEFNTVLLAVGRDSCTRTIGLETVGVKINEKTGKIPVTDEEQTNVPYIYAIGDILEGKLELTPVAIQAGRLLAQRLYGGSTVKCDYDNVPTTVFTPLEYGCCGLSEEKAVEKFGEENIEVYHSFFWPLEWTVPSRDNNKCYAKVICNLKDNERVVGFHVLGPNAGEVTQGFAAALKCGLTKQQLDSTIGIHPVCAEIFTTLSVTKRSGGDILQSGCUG
Sequence of Methanococcus maripaludis chaperonin (MmCpn) (Q6LX38 1-543): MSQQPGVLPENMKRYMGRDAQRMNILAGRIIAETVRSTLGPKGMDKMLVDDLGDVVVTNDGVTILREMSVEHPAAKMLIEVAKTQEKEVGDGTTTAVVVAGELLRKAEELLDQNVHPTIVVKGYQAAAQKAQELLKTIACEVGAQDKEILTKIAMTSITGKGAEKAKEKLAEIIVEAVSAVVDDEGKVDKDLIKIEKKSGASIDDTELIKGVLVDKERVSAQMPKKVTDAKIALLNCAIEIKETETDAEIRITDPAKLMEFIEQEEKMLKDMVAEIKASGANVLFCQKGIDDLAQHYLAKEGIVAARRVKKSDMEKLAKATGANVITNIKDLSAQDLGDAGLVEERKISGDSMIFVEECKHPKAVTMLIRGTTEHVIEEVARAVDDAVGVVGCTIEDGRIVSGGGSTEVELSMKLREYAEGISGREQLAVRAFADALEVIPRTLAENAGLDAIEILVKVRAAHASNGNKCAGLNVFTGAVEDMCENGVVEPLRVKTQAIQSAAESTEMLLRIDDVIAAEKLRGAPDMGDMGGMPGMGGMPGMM
Sequence of Galactokinase (Homo sapiens) (P51570 whole entry, looked up): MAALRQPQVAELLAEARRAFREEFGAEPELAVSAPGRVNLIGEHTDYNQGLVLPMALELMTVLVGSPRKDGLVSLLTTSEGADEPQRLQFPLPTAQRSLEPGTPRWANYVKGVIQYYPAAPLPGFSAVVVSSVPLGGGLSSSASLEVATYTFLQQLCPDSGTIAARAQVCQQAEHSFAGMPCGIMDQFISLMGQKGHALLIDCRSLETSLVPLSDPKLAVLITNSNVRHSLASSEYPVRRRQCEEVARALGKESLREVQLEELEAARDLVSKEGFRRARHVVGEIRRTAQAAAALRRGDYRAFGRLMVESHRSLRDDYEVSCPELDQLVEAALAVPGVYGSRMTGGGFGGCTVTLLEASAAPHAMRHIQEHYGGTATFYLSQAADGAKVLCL
Sequence of Peptidyl-prolyl cis-trans isomerase NIMA-interacting 1 (Homo sapiens) (Q13526 whole entry, looked up): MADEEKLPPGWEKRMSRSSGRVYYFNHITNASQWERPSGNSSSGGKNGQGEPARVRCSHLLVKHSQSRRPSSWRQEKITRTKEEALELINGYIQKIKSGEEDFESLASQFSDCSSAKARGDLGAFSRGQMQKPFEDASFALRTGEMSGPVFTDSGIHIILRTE
Sequence of Thyrotropin-releasing hormone receptor (Homo sapiens) (P34981 whole entry, looked up): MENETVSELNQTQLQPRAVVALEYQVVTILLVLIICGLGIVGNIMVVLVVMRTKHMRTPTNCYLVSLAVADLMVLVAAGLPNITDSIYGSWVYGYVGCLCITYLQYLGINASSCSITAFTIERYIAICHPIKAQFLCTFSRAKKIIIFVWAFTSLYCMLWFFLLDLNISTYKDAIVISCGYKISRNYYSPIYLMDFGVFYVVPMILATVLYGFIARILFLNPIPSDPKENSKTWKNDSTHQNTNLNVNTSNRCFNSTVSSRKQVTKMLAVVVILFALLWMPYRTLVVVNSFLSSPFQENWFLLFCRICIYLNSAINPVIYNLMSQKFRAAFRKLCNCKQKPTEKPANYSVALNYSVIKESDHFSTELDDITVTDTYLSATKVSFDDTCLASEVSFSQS

Regarding `Cc1ccc(S(=O)(=O)N[C@@H](Cc2ccccc2)C(=O)CCl)cc1`, the Potency is 21.2 µM (active) in assay [1] and 14.6 µM (active) in assay [9]. For the same compound, the Potency result in assay [2], in assay [3], in assay [4] and in assay [15] was “inactive” throughout. The outcome in assay [5], in [6], in [7], in assay [8], in [11] and in assay [12] was inactive. The outcome in assay [13] and in assay [14] was inactive. In addition, the activation in [10] was 2.5% (inactive).

`CC1CC2C3CCC4=CC(=O)C=C[C@]4(C)[C@@]3(F)[C@@H](O)C[C@]2(C)[C@@]1(O)C(=O)CO` (some centres not stated): the Potency entry in [1], in [2], in assay [3], in assay [4], in assay [9] and in assay [15] was “inactive” throughout. Moreover, the result in assay [16], in assay [7], in [8], in assay [17], in [11] and in [14] was inactive. In addition, the Potency in [18] is 0.013 µM (active). In addition, the viability change in assay [18] was -3.14%.

As to `CC1=C(C(=O)O)N2C(=O)[C@@H](NC(=O)C(N)c3ccccc3)[C@H]2SC1` (some centres not stated), the Potency result in assay [1], in assay [2], in [4], in assay [9], in assay [18] and in assay [15] was “inactive” throughout. Besides, the outcome in assay [16], in [5], in [7], in [8], in [17] and in [11] was inactive. Also, the compound was classed as inactive in assay [12] and in assay [13]. Besides, the activation in [10] was 0% (inactive). For the same compound, the viability change in [18] stood at 3.05%.

With `COc1ccc(C(=O)CC(=O)c2ccc(C(C)(C)C)cc2)cc1`, the Potency in [19] was 25.1 µM (active).

In the case of `C[C@@H](NCCCc1cccc(C(F)(F)F)c1)c1cccc2ccccc12`, the Potency entry in assay [20] is “inactive”.

Consider `CN1CCN(c2c(F)cc3c(=O)c(C(=O)O)cn(CCF)c3c2F)CC1`, for which the Potency result in assay [20] was “inactive”.

For `NC(N)=NC(N)=NCCc1ccccc1`, the Potency result in [20] is “inactive”.

In the case of `CNC1CCCN(c2c(F)cc3c(=O)c(C(=O)O)cn(C4CC4)c3c2OC)C1` (configuration not stated), the Potency result in assay [20] is “inactive”.

Consider `CCOC(=O)c1ccc(OC(=O)CCCCCN=C(N)N)cc1`, for which the Potency entry in assay [20] is “inactive”.

With `Cn1nnc2c(C(N)=O)ncn2c1=O`, the Potency entry in assay [20] was “inactive”.

Consider `COc1cc(NS(=O)(=O)c2ccc(N)cc2)nc(OC)n1`, for which, in assay [20], the Potency result was “inactive”.

On to `Nc1nc(N)nc(-c2cc(Cl)ccc2Cl)n1`, for which the Potency entry in assay [20] is “inactive”.

`C#CCN[C@@H]1CCc2ccccc21`: the Potency entry in assay [20] was “inactive”.

Consider `CCCCCCNC(=O)n1cc(F)c(=O)[nH]c1=O`, for which, in assay [20], the Potency result is “inactive”.

On to `CCc1c2c(nc3ccc(OC(=O)N4CCC(N5CCCCC5)CC4)cc13)-c1cc3c(c(=O)n1C2)COC(=O)[C@]3(O)CC`, for which the Potency result in [20] was “inactive”.

Regarding `COC(=O)Nc1nc2ccc(C(=O)c3ccccc3)cc2[nH]1`, the Potency entry in assay [20] is “inactive”.

Consider `CCCCOc1ccc(CC(=O)NO)cc1`, for which, in assay [20], the Potency result is “inactive”.

For the compound `OC(Cn1cncn1)(Cn1cncn1)c1ccc(F)cc1F`, the Potency entry in assay [20] is “inactive”.

In the case of `CCn1cc(C(=O)O)c(=O)c2cc(F)c(N3CCNCC3)nc21`, in [20], the Potency result is “inactive”.

Take `CCN(C)C(=O)Oc1cccc([C@H](C)N(C)C)c1`: the Potency result in assay [20] is “inactive”.

As for `CC1=NN(c2ccccc2)C(=O)C1`, in [20], the Potency entry is “inactive”.

For the compound `O=C(O)c1cn(C2CC2)c2cc(N3CCNCC3)c(F)cc2c1=O`, the Potency result in assay [20] was “inactive”.

`COc1cc2c(Nc3ccc(Br)cc3F)ncnc2cc1OCC1CCN(C)CC1`: the Potency result in [20] is “inactive”.

Consider `Cc1ccnc2c1NC(=O)c1cccnc1N2C1CC1`, for which the Potency entry in assay [20] is “inactive”.

On to `S=P(N1CC1)(N1CC1)N1CC1`, for which the Potency entry in assay [20] was “inactive”.

In the case of `COc1cnc(NS(=O)(=O)c2ccc(N)cc2)nc1`, in assay [20], the Potency result was “inactive”.

For the compound `CC(C)Cn1cnc2c(N)nc3ccccc3c21`, the Potency entry in assay [20] was “inactive”.

Regarding `CC[C@H](NC(C)C)[C@H](O)c1ccc(O)c2[nH]c(=O)ccc12`, the Potency result in assay [20] was “inactive”.

As for `CCCN[C@H]1CCc2nc(N)sc2C1`, in assay [20], the Potency entry is “inactive”.

Turning to `O=NN(CCCl)C(=O)NC1CCCCC1`, the Potency result in assay [20] is “inactive”.
